Compounds without any hit were thinned out: in the full panel of roughly 83,000, 20% have a hit.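 In brief: 96-well plates, 48 h treatment, single concentration, percent growth endpoint.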 Values without a mark were called inactive. Activity calls are given as the source filed them. How the source made its calls: active means growth percent below 10; inactive means the rest.

Among the test systems are RPMI-8226 leukemia; OVCAR-8 ovarian; OVCAR-5 ovarian; OVCAR-4 ovarian; SK-OV-3 ovarian; IGROV1 ovarian; OVCAR-3 ovarian; NCI/ADR-RES ovarian; T-47D breast; BT-549 breast; MDA-MB-435 melanoma; SW-620 colon; MCF7 breast; HCT-116 colon; HCC-2998 colon; KM12 colon; HS 578T breast.
Holding throughout (assay): NCI-60 one-dose screen, 48 h (100 = growth as untreated, 0 = no growth, -100 = all killed)
Conditions in all cases: 10 µM unless noted

With `Cn1cc(-c2nc(-c3c[nH]c4ncccc34)cs2)c2cccnc21`, the growth in the assay on RPMI-8226 leukemia is 67.1%; in the assay on OVCAR-8 ovarian, 82.9%; in the assay on OVCAR-5 ovarian it was 83.6%; in the assay on OVCAR-4 ovarian it was 70.4%; with SK-OV-3 ovarian, 62%; with IGROV1 ovarian it was 61.5%. Besides, the growth with OVCAR-3 ovarian is 82.6%; in the assay on NCI/ADR-RES ovarian, 44.7%; with T-47D breast, 51.4%; in the assay with BT-549 breast, 64.7%; with MDA-MB-435 melanoma, 5.79% (active); with SW-620 colon, 60.4%. Further, the growth in the assay with MCF7 breast is 59%; with HCT-116 colon, 41.7%; in the assay with HCC-2998 colon, 76.1%; in the assay on KM12 colon, 52.1%.

Take `Cn1cc(-c2csc(-c3c[nH]c4ncccc34)n2)c2cc(Br)cnc21`: the growth with RPMI-8226 leukemia was 61.8%; in the assay with OVCAR-8 ovarian, 22.4%; in the assay with OVCAR-5 ovarian, 82.3%; with OVCAR-4 ovarian, -34.6% (active); in the assay with SK-OV-3 ovarian, 0.893% (active); in the assay on IGROV1 ovarian, 27.3%. Moreover, the growth in the assay with OVCAR-3 ovarian is 20.6%; in the assay on NCI/ADR-RES ovarian it was 29.2%; with T-47D breast, 20.7%; with BT-549 breast it was 45.5%; in the assay with MDA-MB-435 melanoma, 33.8%; in the assay with SW-620 colon it was 39.2%. Also, the growth was 35% in the assay on MCF7 breast, 5.99% (active) in the assay with HCT-116 colon, 64.2% in the assay on HCC-2998 colon and 63.1% in the assay on KM12 colon.

Turning to `C/C(=C\CCc1ccsc1)CC/C=C(\C)CCCN1CCC(CO)CC1`, the growth in the assay with RPMI-8226 leukemia was -31.1% (active); with OVCAR-8 ovarian it was 62.8%; in the assay with OVCAR-5 ovarian, 63.9%; in the assay on OVCAR-4 ovarian, 40.8%; in the assay with SK-OV-3 ovarian it was 55.5%; with OVCAR-3 ovarian, 48.6%. Further, the growth was 28.3% in the assay with HS 578T breast; 51% with NCI/ADR-RES ovarian; 27.1% in the assay with T-47D breast; 36.2% with BT-549 breast; 13% with MDA-MB-435 melanoma; -29.8% (active) in the assay on SW-620 colon. In addition, the growth was 16% with MCF7 breast, -2.6% (active) in the assay with HCT-116 colon, -14.9% (active) with HCC-2998 colon and 5.04% (active) with KM12 colon.

For the compound `C[C@]12CC[C@@H]3c4ccc(O)c([N+](=O)[O-])c4CC[C@H]3[C@@H]1CC[C@@H]2NS(=O)(=O)c1ccc(C(F)(F)F)cc1`, the growth was 15.6% in the assay on RPMI-8226 leukemia; 26.9% in the assay with OVCAR-8 ovarian; 80.8% in the assay on OVCAR-5 ovarian; 31% in the assay on OVCAR-4 ovarian; 74.2% in the assay with SK-OV-3 ovarian; 23.2% with OVCAR-3 ovarian. Also, the growth in the assay with HS 578T breast is 52.7%; with NCI/ADR-RES ovarian, 27.7%; in the assay on T-47D breast it was 18.6%; in the assay on BT-549 breast, 30.9%; in the assay with MDA-MB-435 melanoma, 17.3%; with SW-620 colon it was 34.2%. Further, the growth was 11.8% with MCF7 breast, 15.5% in the assay on HCT-116 colon, 53.8% in the assay on HCC-2998 colon and 19.9% in the assay with KM12 colon.

For the compound `c1cncc(CNc2ccccc2-c2nnc(Nc3ccc4c(c3)OCO4)o2)c1`, the growth is 27.5% in the assay with RPMI-8226 leukemia; 26.1% with OVCAR-8 ovarian; 25.2% with OVCAR-5 ovarian; 36.3% with OVCAR-4 ovarian; -3.15% (active) with SK-OV-3 ovarian; -22% (active) in the assay on OVCAR-3 ovarian. Moreover, the growth in the assay on HS 578T breast is 35.4%; in the assay on NCI/ADR-RES ovarian it was 19.4%; with T-47D breast it was 43.5%; in the assay on BT-549 breast it was 39.2%; with MDA-MB-435 melanoma, -28% (active); in the assay on SW-620 colon it was 30.6%. The growth in the assay with MCF7 breast was 9.29% (active); in the assay with HCT-116 colon, 8.54% (active); with HCC-2998 colon it was 20.1%; with KM12 colon, 3.86% (active).

Turning to `CCOC(=O)c1c(C)nc(C)c(C(=O)OCC)c1-c1cccnc1`, the growth is 104% in the assay with RPMI-8226 leukemia; 112% with OVCAR-8 ovarian; 97.8% with OVCAR-5 ovarian; 97.8% in the assay on OVCAR-4 ovarian; 99.2% with SK-OV-3 ovarian; 115% with OVCAR-3 ovarian. For the same compound, the growth in the assay on HS 578T breast was 122%; in the assay with NCI/ADR-RES ovarian it was 103%; in the assay on T-47D breast, 92%; in the assay on BT-549 breast, 106%; in the assay on MDA-MB-435 melanoma, 111%; with SW-620 colon, 112%. Also, the growth in the assay on MCF7 breast was 109%; in the assay with HCT-116 colon, 90%; with HCC-2998 colon, 104%; with KM12 colon, 110%.

For the compound `CCN1C2=C(SC(=S)C1=C1SC(C(=O)OC)=C(C(=O)OC)S1)SC(=Nc1ccc(OC)cc1)C2=O`, the growth is -13.4% (active) in the assay with RPMI-8226 leukemia; -21.7% (active) in the assay with OVCAR-8 ovarian; -24.6% (active) in the assay with OVCAR-5 ovarian; 5.88% (active) in the assay on OVCAR-4 ovarian; 61% with SK-OV-3 ovarian; -61% (active) in the assay with OVCAR-3 ovarian. Also, the growth with HS 578T breast was 26.2%; with NCI/ADR-RES ovarian, -12.2% (active); in the assay on T-47D breast, 12.7%; in the assay on BT-549 breast, -80.5% (active); in the assay on MDA-MB-435 melanoma, -40.3% (active); with SW-620 colon, -67.4% (active). For the same compound, the growth is 4.13% (active) in the assay on MCF7 breast, -80% (active) in the assay on HCT-116 colon, -66.3% (active) in the assay with HCC-2998 colon and -89.1% (active) in the assay with KM12 colon.

Consider `C[C@@H]1CC[C@H]2[C@@H](C)C(O)O[C@@H]3O[C@]4(C)CC[C@@H]1[C@]32OO4` (some centres not stated), for which the growth in the assay with RPMI-8226 leukemia is 3.35% (active); with OVCAR-8 ovarian, 19.2%; in the assay on OVCAR-5 ovarian, 26.5%; in the assay on OVCAR-4 ovarian, 40.2%; in the assay with SK-OV-3 ovarian, 95.4%; in the assay on OVCAR-3 ovarian, 30.1%. Further, the growth with HS 578T breast is 46.4%; with NCI/ADR-RES ovarian, 9.21% (active); in the assay with T-47D breast, 36.3%; in the assay with BT-549 breast it was 32.3%; in the assay with MDA-MB-435 melanoma it was 2.52% (active); with SW-620 colon it was 17.5%. Also, the figures for the growth in the assay with HCT-116 colon, in the assay on HCC-2998 colon and with KM12 colon were 8.03% (active), 41.3% and 18.3%, respectively.

`Cc1cc2c(C#N)n3c(c2cc1C)C(=O)C(c1ccccc1)Oc1ccccc1-3` (configuration not stated): the growth in the assay with RPMI-8226 leukemia is 29.6%; in the assay with OVCAR-8 ovarian, 23.6%; in the assay with OVCAR-5 ovarian, 48.6%; in the assay on OVCAR-4 ovarian, 22.4%; with SK-OV-3 ovarian, 39.6%; with OVCAR-3 ovarian, 25.3%. Besides, the growth in the assay with HS 578T breast is 46.2%; in the assay with NCI/ADR-RES ovarian, 25.8%; in the assay on T-47D breast, 15.2%; in the assay on BT-549 breast, 17%; in the assay on MDA-MB-435 melanoma, 0.71% (active); in the assay with SW-620 colon, 47.3%. The growth in the assay with MCF7 breast is 68.2%; with HCT-116 colon, 12.8%; in the assay with KM12 colon it was 15.2%.

Values taken from PubChem BioAssay (NCI).
